# GALK inhibitor – galactokinase (human) inhibition; Purified GALK, Kinase-Glo residual ATP luminescence; 270,000 compounds, 0.007% hits; AID 1868; P51570; Potency, µM (doses to about 57.5 µM), without a hit: top-dose activity change, negative = inhibition, usual class: inhibitors
#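 Compounds were pin-transferred into ATP buffer (35 uM final), then GALK plus galactose (5 nM, 100 uM final) was added. After 1 h at room temperature, Kinase-Glo Plus was added and luminescence read after 10 min.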
# TrxR1 inh – inhibitors of rat thioredoxin reductase 1; O89049; recombinant rTrxR1, NADPH fluorescence consumption, selenite substrate; Potency, µM (doses to about 114 µM), without a hit: top-dose activity change, negative = inhibition, most hits filed as inhibitors; 390,000 compounds, 1% hits; AID 588453; further: nearly all actives have a fitted effect of over 65% in size
#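 Rat TrxR1 (90 nM in the dispensed reagent) was pre-reduced with 400 uM NADPH for 5 min at room temperature, then incubated with compound for 15 min. After 400 uM selenite was added, NADPH fluorescence (Ex 340/Em 450 nm) was followed for 8 min.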
# TrxR1 substrate – is turned over as a substrate by rat TrxR1; O89049; purified TrxR1 substrate turnover, NADPH consumption readout; Potency, µM (top dose mostly 114 µM), for the others: top-dose activity change, negative = substrate turnover; 390,000 compounds, 0.01% hits; AID 588456; further: nearly all actives have a fitted effect of over 50% in size
#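 Rat TrxR1, dispensed at 90 nM, was prereduced with 400 uM NADPH (final) for 5 min at ~22 deg C, then incubated with compound 15 min before 400 uM selenite. A first-read NADPH fluorescence drop versus no-compound background flagged substrates.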
# NPSR antagonist – blocks cAMP signaling of the human neuropeptide S receptor | Q6W5P4 | CHO-NPSR cells, cAMP TR-FRET, antagonist mode | Potency, µM (titrated, usually from 38.3 µM), without a hit: at the highest dose activity change, negative = inhibition, most hits filed as inhibitors | 220,000 compounds, 1% hits | AID 1461; further: nearly all actives have a fitted effect of over 50% in size
# Target sequence (Q6W5P4 whole entry, looked up): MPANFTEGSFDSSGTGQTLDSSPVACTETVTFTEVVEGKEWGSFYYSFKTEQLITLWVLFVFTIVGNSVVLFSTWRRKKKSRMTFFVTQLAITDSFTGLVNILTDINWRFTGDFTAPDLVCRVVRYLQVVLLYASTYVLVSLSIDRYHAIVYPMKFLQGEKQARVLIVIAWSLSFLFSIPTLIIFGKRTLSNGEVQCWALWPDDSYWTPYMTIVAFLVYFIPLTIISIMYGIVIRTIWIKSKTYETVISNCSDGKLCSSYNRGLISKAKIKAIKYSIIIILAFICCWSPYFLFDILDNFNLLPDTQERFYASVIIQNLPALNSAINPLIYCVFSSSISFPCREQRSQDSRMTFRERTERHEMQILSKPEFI
# Numbers without * were called inactive; ? = inconclusive; nt = not tested or not shown; [ ] = dose if it differs, or a comment. Sampled rows, rich in hits. Any-hit rate of the full collection: about 1.2%. The call rests on the fitted dose curve; in most records, active means well fitted curve in the direction sought with a large enough effect; inconclusive means small, poorly fitted or top-dose-only effect, or another doubt; inactive means no such curve, though single readings can be large; an effect the other way counts as inactive or inconclusive. On the % scale 0 is the no-effect control and ±100 the full control effect; potency means the concentration at half of the fitted maximal effect.
SMILES,GALK inhibitor,TrxR1 inh,TrxR1 substrate,NPSR antagonist
Cn1cc(C(C[N+](=O)[O-])c2ccccc2)c2ccccc21 (stereo unspecified),2%,4%,-3%,nt
CCN(CC)CCN(C(=O)c1ccco1)c1nc2ccc(Br)cc2s1,nt,-3%,-10%,nt
CCOc1ccc(/C=C/c2nc(C#N)c(NC(C)CC)o2)cc1 (stereo unspecified),nt,14%,11%,nt
C=CCNc1nnc(SC2CC(=O)N(c3ccc(OCCC)cc3)C2=O)s1 (stereo unspecified),1%,7.1µM*,-7%,-2%[46.1 µM]
Cc1ccc(S(=O)(=O)Cc2ccc(C(=O)N3CCN(Cc4ccccc4)CC3)o2)cc1,1%,nt,nt,-6%[46.1 µM]
O=C(NC(=S)Nc1ccc(S(=O)(=O)N2CCCCC2)cc1)c1ccccc1,-3%,11µM*,3%[57.1 µM],-25%[46.1 µM]
CC(=O)c1ccc(NC(=O)c2noc3c2CCC3)cc1,-1%,50µM*,-10%,4%
O=C(O)CCc1ccc(-c2cccs2)o1,-3%,?,11%[57.1 µM],-17%[46.1 µM]
O=Cc1ccc(Sc2nnc(-c3ccccc3)o2)c([N+](=O)[O-])c1,1%,5µM*,10%,-7%[46.1 µM]
COC(=O)CCC/C=C1/SCC(NC(=O)c2ccccc2)C1O (stereo unspecified),-1%,50µM*,-19%,-5%[46.1 µM]
CN(C)CCNc1cc(N2CCN(C)CC2)ncn1,nt,4%,-2%,nt
CCOc1ccc2[nH]c(=O)c(CN(Cc3ccco3)Cc3nnnn3Cc3ccccc3)cc2c1,0%,14µM*,23%,-26%[46.1 µM]
COc1ccc(-c2nnc(C)c3nocc23)cc1,3%,20µM*,-6%,nt
CCSc1oc(-c2cccs2)nc1S(=O)(=O)c1ccccc1,0%,14%[57.1 µM],15%[57.1 µM],?
COc1cc(/C=C2\C(=O)ON=C2c2ccc(Cl)cc2)ccc1O,nt,20µM*,-1%,nt
COc1ccc(CCN2CCC(CN3C(=S)NC[C@@H]3CC(C)C)CC2)cc1OC,nt,8%,2%,nt
Cc1cc(-c2ccc(S(=O)(=O)Nc3ccc(Cl)cc3C)cc2)on1,nt,39%,0%,nt
CCCCS(=O)(=O)c1oc(-c2ccc(F)cc2)nc1S(=O)(=O)c1ccc(C)cc1,nt,1.4µM*,6%,nt
Cc1ccc(-c2cc(NC(=O)CCl)n(-c3ccccc3)n2)cc1,0%,35µM*,2%,?
Cc1c(Cl)cccc1NC(CC(=O)c1ccccc1)C(=O)O (stereo unspecified),0%,3.5µM*,4%,-15%
O=S(=O)(NCC(c1cccs1)S(=O)(=O)c1ccccc1)c1ccc(F)c(C(F)(F)F)c1 (stereo unspecified),nt,-6%[57.1 µM],-11%[57.1 µM],nt
CCOc1ccc(C2CC(=O)NC(NC(=O)c3cccc(Cl)c3)=N2)cc1 (stereo unspecified),nt,12%,-1%,nt
C#CCSc1nc2ccccc2c(=O)n1CC=C,nt,7%,0%,nt
CCNC(=O)Cn1c(-c2cccs2)cc2ccccc21,nt,-2%,30%,nt
CN(C)c1ccc(/C=C/c2ccnc3c(Cl)ccc(Cl)c23)cc1,nt,-8%,-8%,nt
SMILES,GALK inhibitor,TrxR1 inh,TrxR1 substrate,NPSR antagonist
CCCC(=O)NC(=S)Nc1cccc(NC(=O)c2ccccc2)c1,-1%,22µM*,-2%,-21%
CCOC(=O)CSC1=NC(=O)/C(=C/c2ccc(OC)cc2)S1,1%,16µM*,-13%,-56%
O=C(Nc1cccc(Cl)c1)C1CCN(c2nc3ccccc3nc2C(F)(F)F)CC1,nt,-9%[57.1 µM],-13%[57.1 µM],nt
CCc1ccc(CNC(=O)c2ccc3c(c2)nc2n3CCCCC2)cc1,nt,13%[57.1 µM],0%[57.1 µM],nt
N#CC(C#N)=C1C=CC=CN1/C(=C\c1ccco1)C(=O)c1ccc(Cl)cc1,-3%,0.5µM*,-10%,?
CN(C)S(=O)(=O)c1ccc(C(=O)OCc2nnc(-c3ccccc3)o2)cc1,-3%,11%,-3%,7%
COc1ccccc1CN(C)C(=O)c1ccc2c(c1)NC(=O)CS2,-4%,-1%,3%,-12%[46.1 µM]
O=S(=O)(Nc1ccc(-c2ccc(N3CCCC3)nn2)cc1)c1ccc(OC(F)(F)F)cc1,nt,18%[57.1 µM],-4%[57.1 µM],nt
C/C=C\C=C/C(=O)Nc1cccc(C2=NOC3(C2)C[C@@H](C(N)=O)N(C(=O)CCCCC)C3)c1 (stereo partly specified),4%,14µM*,4%,13%
Cc1ccc(CN2CCCn3nc(C(=O)NCCc4ccccc4Cl)cc3C2=O)cc1,nt,1%[57.1 µM],2%[57.1 µM],nt
CCOc1ccc(C2C(C(=O)Nc3ccccc3)=C(C)Nc3nc(-c4ccccc4)nn32)cc1OC (stereo unspecified),nt,6%,1%,nt
Cc1ccc(-c2nnc(Cc3ccc(Cl)cc3)o2)cc1,2%,25%,-1%,-14%[46.1 µM]
COc1ccc(-c2cc(C(F)(F)F)nc(S(=O)(=O)CCCC(=O)Nc3cccc(O)c3)n2)cc1OC,-2%,?,-11%[57.1 µM],-19%
C=C(C)[C@@H]1C2=CC(C(=O)OC)=C(C[C@@H](C(=C)C)[C@H]3O[C@H]3C3=C[C@H]1OC3=O)O2,nt,11µM*,-7%,nt
CCC(=O)Nc1sc2c(c1C(=O)Nc1ccc(Br)cc1)CCCCC2,nt,56µM*,2%,nt
CCCCCS(=O)(=O)c1oc(-c2cccs2)nc1S(=O)(=O)c1ccc(C)cc1,nt,1.6µM*,7%,nt
CNC(=O)c1c(C)[nH]c(=S)c(C#N)c1-c1ccco1,0%,13µM*,1%,-2%[7.67 µM]
O=C1c2cccc3c([N+](=O)[O-])ccc(c23)C(=O)N1c1ccc(Cl)cn1,1%,?,2%[57.1 µM],5µM*
CC1(C)Cc2c(C#N)c(N3CCN(C(=O)c4ccccc4)CC3)nc(-c3ccco3)c2CS1,-5%,32µM*,6%,?
CCOc1ccc(N2CC(NC(=O)c3ccc(Cl)cc3)CC2=O)cc1 (stereo unspecified),nt,13%[57.1 µM],6%[57.1 µM],nt
COc1ccc(NC2=CC(c3ccc(OC)c(OC)c3)N(c3ccc(OC)cc3)C2=O)cc1 (stereo unspecified),nt,?,-10%,-11%
COc1ccc(C2C=C(c3ccccc3)Nc3nc(NC(=O)c4ccc(C)cc4)nn32)cc1 (stereo unspecified),nt,19%,5%,nt
Cc1ccc(NC(=O)c2cc(N3C(=O)CCC3=O)ccc2N2CCOCC2)cc1,1%,-14%,-18%[57.1 µM],7%
Cc1ccc(NCc2ccc(O)c3ncccc23)cc1,0%,0.5µM*,3%,52%
CCOC(=O)c1cc([N+](=O)[O-])cc([N+](=O)[O-])c1Sc1ncnc2nc[nH]c12,nt,0.45µM*,0%[57.1 µM],nt
Cc1cc(Cl)ccc1OCC(=O)N(Cc1ccco1)c1c(N)n(Cc2ccccc2)c(=O)[nH]c1=O,nt,50µM*,-3%,nt
COc1ccccc1C(OC(=O)c1cccs1)C(=O)NCc1ccco1 (stereo unspecified),4%,16µM*,4%,-12%[7.67 µM]

# Bioassay records from PubChem.
